These results are taken from ChEMBL document CHEMBL3988442, “University of Dundee, Small-Polar-MMV Screening Library” (2021).

For some of these results: Results with a measured potency or affinity are listed apart.

Holding throughout (set-up): scale not given: direction of the effect not stated beside the values
The target of assay [1] is Protein translocase subunit SecA (Escherichia coli (strain K12)) (UniProt P10408). As to the kind of experiment: Assay to Identify E. coli SecA ATPase Inhibitors. Format: functional. The note with it: 30 µM.
Chain of Protein translocase subunit SecA (Escherichia coli (strain K12)) (P10408 whole entry): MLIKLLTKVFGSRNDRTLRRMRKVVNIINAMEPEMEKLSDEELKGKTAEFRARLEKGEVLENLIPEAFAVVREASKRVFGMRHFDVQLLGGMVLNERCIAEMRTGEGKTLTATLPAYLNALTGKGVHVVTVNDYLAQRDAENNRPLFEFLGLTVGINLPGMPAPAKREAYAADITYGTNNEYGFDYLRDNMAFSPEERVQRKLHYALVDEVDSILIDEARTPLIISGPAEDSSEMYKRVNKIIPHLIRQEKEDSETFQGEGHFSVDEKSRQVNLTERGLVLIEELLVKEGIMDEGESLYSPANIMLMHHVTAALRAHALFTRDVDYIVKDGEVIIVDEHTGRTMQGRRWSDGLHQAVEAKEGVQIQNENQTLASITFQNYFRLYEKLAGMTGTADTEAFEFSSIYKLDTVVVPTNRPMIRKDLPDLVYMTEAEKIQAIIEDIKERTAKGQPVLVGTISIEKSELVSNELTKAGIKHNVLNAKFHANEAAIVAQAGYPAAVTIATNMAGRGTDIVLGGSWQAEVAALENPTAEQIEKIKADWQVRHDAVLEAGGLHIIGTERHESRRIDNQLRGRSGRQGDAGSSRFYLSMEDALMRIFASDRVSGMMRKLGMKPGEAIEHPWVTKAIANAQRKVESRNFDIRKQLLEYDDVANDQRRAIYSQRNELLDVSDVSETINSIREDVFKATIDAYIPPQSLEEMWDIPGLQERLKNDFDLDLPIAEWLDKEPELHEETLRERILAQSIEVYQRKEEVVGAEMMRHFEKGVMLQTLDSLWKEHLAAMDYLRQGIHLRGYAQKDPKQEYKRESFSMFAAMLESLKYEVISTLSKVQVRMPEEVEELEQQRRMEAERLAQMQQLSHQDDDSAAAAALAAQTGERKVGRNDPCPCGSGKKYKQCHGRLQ
Assay [2] deals with T1, Ubiquitin-activating enzyme e1, putative (Leishmania donovani (strain BPK282A1)) (UniProt E9BSI1).
T1 sequence (whole entry): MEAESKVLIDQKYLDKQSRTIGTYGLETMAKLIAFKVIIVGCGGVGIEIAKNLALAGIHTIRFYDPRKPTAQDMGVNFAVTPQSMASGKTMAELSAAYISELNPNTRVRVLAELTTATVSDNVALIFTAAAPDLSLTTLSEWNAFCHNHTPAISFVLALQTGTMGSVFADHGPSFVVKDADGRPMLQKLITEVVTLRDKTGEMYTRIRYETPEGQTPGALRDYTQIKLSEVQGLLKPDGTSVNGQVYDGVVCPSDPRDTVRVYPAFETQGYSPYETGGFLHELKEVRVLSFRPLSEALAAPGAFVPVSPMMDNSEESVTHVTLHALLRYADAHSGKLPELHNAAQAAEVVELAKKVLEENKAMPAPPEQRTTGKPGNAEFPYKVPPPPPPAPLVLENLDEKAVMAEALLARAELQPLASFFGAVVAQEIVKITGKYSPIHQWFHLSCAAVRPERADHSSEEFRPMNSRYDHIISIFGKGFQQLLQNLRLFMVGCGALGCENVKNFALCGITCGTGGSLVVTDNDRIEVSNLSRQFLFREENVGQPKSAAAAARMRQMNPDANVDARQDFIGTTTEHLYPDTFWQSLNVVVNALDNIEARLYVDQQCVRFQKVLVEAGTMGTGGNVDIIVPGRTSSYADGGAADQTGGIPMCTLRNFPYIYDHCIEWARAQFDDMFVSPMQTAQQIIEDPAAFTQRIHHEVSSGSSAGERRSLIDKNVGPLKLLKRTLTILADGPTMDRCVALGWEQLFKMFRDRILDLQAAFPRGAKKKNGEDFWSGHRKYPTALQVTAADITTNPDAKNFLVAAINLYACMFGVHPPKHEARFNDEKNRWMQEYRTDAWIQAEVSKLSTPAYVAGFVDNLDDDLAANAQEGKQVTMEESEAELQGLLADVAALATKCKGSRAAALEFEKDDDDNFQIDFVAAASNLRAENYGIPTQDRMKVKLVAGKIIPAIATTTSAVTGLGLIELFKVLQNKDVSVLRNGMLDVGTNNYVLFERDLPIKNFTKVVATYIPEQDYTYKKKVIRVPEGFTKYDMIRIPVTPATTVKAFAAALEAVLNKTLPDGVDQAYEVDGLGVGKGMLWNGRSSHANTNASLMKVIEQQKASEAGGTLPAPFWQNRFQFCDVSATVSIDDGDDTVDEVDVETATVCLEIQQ
As to the kind of experiment: Leishmania donovani Ubiquitin Activating Enzyme (LdE1). Conditions: 30 µM. Format: functional.

Assay [3] concerns the target AMP-activated protein kinase, AMPK (Homo sapiens) (UniProt P54646+O43741+P54619+Q9UGJ0+Q9Y478+Q13131+Q9UGI9). Description: AMP-dependent Kinase enzyme assay. An in vitro enzyme assay that detects ADP turnover that is directly proportional to AMPK activity. This uses naive AMPK that is activated during the assay with MK-8722. Conditions: 30 µM. It counts as functional.

Assay [4] addresses Sialic acid-binding Ig-like lectin 9 (Homo sapiens) (UniProt Q9Y336). As to the kind of experiment: Hs-Siglec9 ALPHAscreen SOP 20170721. Conditions: 10 µM.
The next assay has as its system Trypanosoma cruzi. Description: Trypanosoma cruzi phosphomannomutase and mannose-1-phosphate guanylyltransferase assay. It counts as functional. Conditions: 10 µM.
Assay [5] addresses T2, Arginase-2, mitochondrial (Homo sapiens) (UniProt P78540).
T2 sequence (whole entry): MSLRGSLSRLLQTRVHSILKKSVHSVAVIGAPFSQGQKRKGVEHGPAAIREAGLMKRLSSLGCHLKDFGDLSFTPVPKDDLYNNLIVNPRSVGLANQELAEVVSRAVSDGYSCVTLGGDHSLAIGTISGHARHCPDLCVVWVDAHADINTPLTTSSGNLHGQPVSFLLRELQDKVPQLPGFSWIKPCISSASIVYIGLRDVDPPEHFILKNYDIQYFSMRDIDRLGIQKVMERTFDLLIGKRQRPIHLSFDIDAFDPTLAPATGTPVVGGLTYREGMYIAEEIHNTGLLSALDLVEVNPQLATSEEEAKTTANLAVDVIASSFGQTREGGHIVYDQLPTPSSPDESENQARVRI
Description: in vitro enzyme assay to detect the production of urea directly proportional to the activity of Arginase II. Also: in the data most compounds retested in dose-response had high values. The note with it: 33.3 µM. Format: functional.

In assay [6] the target is T3, Proteasome subunit beta (Trypanosoma cruzi) (UniProt O96673).
T3 sequence (whole entry): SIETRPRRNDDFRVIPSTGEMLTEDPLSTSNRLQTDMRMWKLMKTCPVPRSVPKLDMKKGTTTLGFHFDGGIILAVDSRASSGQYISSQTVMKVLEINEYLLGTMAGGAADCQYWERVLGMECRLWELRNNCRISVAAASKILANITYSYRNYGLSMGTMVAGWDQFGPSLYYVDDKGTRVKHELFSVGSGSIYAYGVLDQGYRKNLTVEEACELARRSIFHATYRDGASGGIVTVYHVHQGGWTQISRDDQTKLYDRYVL
As to the kind of experiment: Trypanosoma cruzi proteasome chymotrypsin-like activity (TcProtChymo) assay. Also: in the data most compounds retested in dose-response had high values. It counts as functional. Conditions: 9.37 µM.

The species entered for the next assay is Homo sapiens. As to the kind of experiment: To identify inhibition of the IFN signalling (Jak-Stat) pathway via expression of an eGFP reporter gene under the control of an IFN-stimulated response element (ISRE) containing MxA promoter. It counts as functional. The note with it: 30 µM. On the technique in general: Reporter assays use an easily measured gene product as a stand-in for the process of interest.

For assay [7], the target named is T4, Tyrosyl-tRNA synthetase, putative (Trypanosoma cruzi (strain CL Brener)) (UniProt Q4DSP6).
T4 sequence (whole entry): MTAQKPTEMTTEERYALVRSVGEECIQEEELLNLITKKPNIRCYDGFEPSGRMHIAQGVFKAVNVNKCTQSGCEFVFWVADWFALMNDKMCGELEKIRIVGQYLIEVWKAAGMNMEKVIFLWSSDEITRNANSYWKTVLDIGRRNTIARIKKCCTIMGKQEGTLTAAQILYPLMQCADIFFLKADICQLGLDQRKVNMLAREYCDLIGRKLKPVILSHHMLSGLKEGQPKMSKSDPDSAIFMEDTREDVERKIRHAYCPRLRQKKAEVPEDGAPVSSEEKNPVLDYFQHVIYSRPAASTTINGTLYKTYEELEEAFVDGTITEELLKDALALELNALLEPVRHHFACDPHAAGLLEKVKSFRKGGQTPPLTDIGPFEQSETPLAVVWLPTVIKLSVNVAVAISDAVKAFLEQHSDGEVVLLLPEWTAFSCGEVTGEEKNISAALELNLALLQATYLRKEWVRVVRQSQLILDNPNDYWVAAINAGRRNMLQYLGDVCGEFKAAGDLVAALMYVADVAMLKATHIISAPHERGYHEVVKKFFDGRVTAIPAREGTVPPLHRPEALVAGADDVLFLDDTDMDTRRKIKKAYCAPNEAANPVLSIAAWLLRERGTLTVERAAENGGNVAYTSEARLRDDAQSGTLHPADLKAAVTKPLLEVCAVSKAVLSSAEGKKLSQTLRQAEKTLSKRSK
As to the kind of experiment: Trypanosoma cruzi tyrosyl tRNA synthetase (TcYRS) _High Tyrosine SOP. Also: in the data most compounds retested in dose-response had high values. It counts as functional. Conditions: 30 µM.

The target in assay [8] is T4, Tyrosyl-tRNA synthetase, putative (Trypanosoma cruzi (strain CL Brener)). As to the kind of experiment: Trypanosoma cruzi tyrosyl tRNA synthetase (TcYRS) SOP. It counts as functional. The note with it: 30 µM.
The target in assay [9] is Chromo domain-containing protein 1 (Saccharomyces cerevisiae (strain ATCC 204508 / S288c) (Baker's yeast)) (UniProt P32657). As to the kind of experiment: ScCHD-1 Enzyme Inhibition Assay. Also: in the data most compounds retested in dose-response had high values. It counts as functional. Conditions: 30 µM.
Chain of Chromo domain-containing protein 1 (Saccharomyces cerevisiae (strain ATCC 204508 / S288c) (Baker's yeast)) (P32657 whole entry, the tested form may be a part): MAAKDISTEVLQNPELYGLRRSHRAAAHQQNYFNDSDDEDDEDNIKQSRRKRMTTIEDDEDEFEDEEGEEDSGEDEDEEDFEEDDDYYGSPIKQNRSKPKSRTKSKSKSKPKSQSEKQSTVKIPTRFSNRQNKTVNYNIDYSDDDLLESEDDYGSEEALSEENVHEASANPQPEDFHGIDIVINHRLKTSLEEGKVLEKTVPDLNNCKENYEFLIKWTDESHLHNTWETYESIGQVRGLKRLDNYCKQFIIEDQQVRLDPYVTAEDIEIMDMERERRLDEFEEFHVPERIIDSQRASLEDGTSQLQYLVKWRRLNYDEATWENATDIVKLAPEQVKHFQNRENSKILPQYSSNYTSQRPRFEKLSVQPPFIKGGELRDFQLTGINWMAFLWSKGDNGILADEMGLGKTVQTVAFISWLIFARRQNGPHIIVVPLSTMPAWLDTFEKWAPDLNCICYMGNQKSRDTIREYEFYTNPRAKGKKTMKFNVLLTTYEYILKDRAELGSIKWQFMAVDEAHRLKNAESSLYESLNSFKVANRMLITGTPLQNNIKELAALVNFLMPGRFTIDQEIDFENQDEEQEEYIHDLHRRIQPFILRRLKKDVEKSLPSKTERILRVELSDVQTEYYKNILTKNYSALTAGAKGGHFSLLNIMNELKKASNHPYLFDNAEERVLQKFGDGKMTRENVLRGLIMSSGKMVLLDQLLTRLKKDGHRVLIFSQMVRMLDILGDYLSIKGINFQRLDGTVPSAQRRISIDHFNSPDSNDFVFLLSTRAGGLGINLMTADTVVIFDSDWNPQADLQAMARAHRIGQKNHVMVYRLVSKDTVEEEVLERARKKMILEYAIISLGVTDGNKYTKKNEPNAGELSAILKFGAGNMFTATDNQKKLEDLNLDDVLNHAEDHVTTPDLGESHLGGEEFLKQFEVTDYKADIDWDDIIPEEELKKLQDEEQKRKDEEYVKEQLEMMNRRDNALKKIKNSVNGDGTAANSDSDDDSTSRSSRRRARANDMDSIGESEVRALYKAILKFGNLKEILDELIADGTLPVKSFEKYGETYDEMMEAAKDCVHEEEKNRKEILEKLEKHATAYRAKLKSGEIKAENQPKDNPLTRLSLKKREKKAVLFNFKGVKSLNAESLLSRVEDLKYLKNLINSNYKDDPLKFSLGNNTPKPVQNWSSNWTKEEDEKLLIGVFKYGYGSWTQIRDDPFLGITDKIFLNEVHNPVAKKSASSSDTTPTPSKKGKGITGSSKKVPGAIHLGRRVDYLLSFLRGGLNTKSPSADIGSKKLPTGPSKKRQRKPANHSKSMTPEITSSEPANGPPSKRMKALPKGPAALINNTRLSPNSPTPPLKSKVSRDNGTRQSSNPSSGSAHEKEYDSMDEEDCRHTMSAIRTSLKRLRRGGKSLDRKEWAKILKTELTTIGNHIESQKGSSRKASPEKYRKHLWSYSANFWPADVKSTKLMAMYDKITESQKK

Chain of Sialic acid-binding Ig-like lectin 9 (Homo sapiens) (Q9Y336 whole entry): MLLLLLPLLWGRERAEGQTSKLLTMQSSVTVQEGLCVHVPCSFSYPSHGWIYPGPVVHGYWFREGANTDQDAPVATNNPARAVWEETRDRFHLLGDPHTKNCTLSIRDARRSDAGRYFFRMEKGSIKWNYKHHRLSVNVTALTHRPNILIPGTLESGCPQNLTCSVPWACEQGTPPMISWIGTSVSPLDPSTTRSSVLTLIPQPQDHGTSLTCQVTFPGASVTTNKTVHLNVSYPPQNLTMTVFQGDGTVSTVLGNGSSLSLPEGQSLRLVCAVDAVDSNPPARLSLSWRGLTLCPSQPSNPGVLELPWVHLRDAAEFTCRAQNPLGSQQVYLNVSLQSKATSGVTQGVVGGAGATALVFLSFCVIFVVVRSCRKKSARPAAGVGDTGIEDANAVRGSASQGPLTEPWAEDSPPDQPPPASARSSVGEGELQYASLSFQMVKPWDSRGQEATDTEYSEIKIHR

On to `Cc1cnn(CC2CCCCN2Cc2nnc(-c3ccco3)o2)c1` (stereo unspecified), for which the Percent Effect was -5.16% in [1]; 13.5% in [2]; -9.36% in [3]; 20.3% in assay [4]; 3.11% with Trypanosoma cruzi; -5.61% in assay [5]. The Percent Effect in [6] was 13.3%; in the assay filed under Homo sapiens, 7.01%; in [7] it was 8.37%; in [8] it was 18.5%; in [9], -11.7%.
Regarding `Cc1c[nH]c(CN(C)C(=O)c2cccc(CCC(C)(C)O)c2)n1`, the Percent Effect is -4.48% in assay [1]; 8% in assay [2]; -4.37% in [3]; 15.8% in [4]; 5.16% with Trypanosoma cruzi; 20.3% in assay [5]. The Percent Effect in [6] is 18%; in the assay filed under Homo sapiens, -2.28%; in assay [7] it was 3.83%; in assay [8], 16.1%; in assay [9] it was -3.88%.
Take `O=C(NCCNc1ncccn1)C1CCN(C(=O)C2CC2)CC1`: the Percent Effect in [1] is -2.16%; in [2], 13.5%; in assay [3], 5.28%; in assay [4], -1.97%; in the assay on Trypanosoma cruzi, -4.55%; in assay [5] it was 5.36%. Moreover, the Percent Effect came out at 0.718% in [6]; 13.2% in the assay listed under Homo sapiens; 6.93% in [7]; 13.4% in assay [8]; 3.86% in assay [9].
`Cc1nccn1-c1cc(CNC(=O)c2ccccn2)ccn1`: the Percent Effect in assay [1] was -3.33%; in assay [2], 16.4%; in assay [3], 4.31%; in [4], 6.49%; with Trypanosoma cruzi, 3.33%; in assay [5], -0.455%. The Percent Effect is 17.6% in assay [6]; 15.2% in the assay listed under Homo sapiens; 2.15% in [7]; 20% in assay [8]; -4.24% in [9].
Take `NC(=O)NCC(=O)N1C[C@H]2CC[C@@H]1CN(Cc1ccccc1)C2`: the Percent Effect in assay [1] was -4.49%; in assay [2] it was 5.48%; in assay [3], 6.44%; in assay [4], -9.32%; with Trypanosoma cruzi, -0.979%; in assay [5], -6.82%. Moreover, the Percent Effect was 11.4% in assay [6]; -13.6% in the assay filed under Homo sapiens; 6.45% in assay [7]; 7.5% in assay [8]; -5.72% in assay [9].
As for `O=C(NCc1nnc2n1CCCC2)N(Cc1ccccc1F)C1CC1`, the Percent Effect is -2.88% in assay [1]; 5.41% in [2]; -1.8% in assay [3]; 0.0872% in assay [4]; -2.12% in the assay with Trypanosoma cruzi; -2.38% in [5]. In addition, the Percent Effect in assay [6] was 12.8%; in the assay listed under Homo sapiens, 7.52%; in [7], 0.529%; in [8], 0%; in assay [9] it was -4.24%.
For the compound `Cc1cnc(Nc2nccnc2C2CCN(C)CC2)s1`, the Percent Effect in assay [1] was 3.01%; in assay [2] it was 13.3%; in [3], 9.68%; in assay [4] it was -6.36%; in the assay with Trypanosoma cruzi, -4.92%; in assay [5], 0.699%. Moreover, the Percent Effect was 5.2% in assay [6]; 10.5% in the assay filed under Homo sapiens; 7.45% in assay [7]; 8.97% in assay [8]; -6.78% in assay [9].
With `O=C(Nc1cc(C(F)(F)F)c[nH]c1=O)c1ccco1`, the Percent Effect in [1] is -2.24%; in assay [2], -2.63%; in [3], 19.1%; in assay [4], 5.92%; with Trypanosoma cruzi, 0.28%; in assay [5] it was -15.5%. Moreover, the Percent Effect in [6] is 10.9%; in the assay filed under Homo sapiens, -15.5%; in assay [7], 6.4%; in assay [8], 6.17%; in assay [9] it was 0.552%.
Consider `CN(CCC(F)(F)F)C(=O)[C@H]1CSCN1C(=O)OC(C)(C)C`, for which the Percent Effect was -4.76% in assay [1]; 0% in assay [2]; 3.13% in assay [3]; 1.23% in assay [4]; 8.03% with Trypanosoma cruzi; 0% in assay [5]. The Percent Effect in assay [6] is 1.77%; in the assay filed under Homo sapiens, -11.9%; in assay [7], 1.07%; in [8] it was 2.5%; in [9] it was -1.07%.
For `CCc1nc(CN(C(C)=O)C2CCN(Cc3cnc(C)cn3)C2)no1` (stereo unspecified), the Percent Effect in assay [1] is -1.41%; in assay [2], 22.8%; in assay [3], -8.69%; in assay [4], -10.4%; in the assay with Trypanosoma cruzi, -3.31%; in assay [5], 4.18%. Further, the Percent Effect in [6] is 5.16%; in the assay filed under Homo sapiens, 27.4%; in assay [7], 4.43%; in assay [8], 13.9%; in assay [9], -6.99%.
On to `COc1c(C2CCCN2C(=O)c2cc(Cl)c[nH]2)c(C)nn1C` (stereo unspecified), for which the Percent Effect in [1] was -5.79%; in assay [2], 5.41%; in assay [3], 4.66%; in assay [4], -0.555%; in the assay with Trypanosoma cruzi, -0.781%; in assay [5], 2.08%. Also, the Percent Effect is 4.31% in assay [6]; -1.4% in the assay listed under Homo sapiens; 9.9% in assay [7]; -3.66% in [8]; -3.93% in assay [9].
